Shown are actives, neighbours in structure and some others; about 1.9% of the full set was active somewhere.
PGE2 EP2 inh: inhibitors of human EP2 prostaglandin E2 receptor | P43116 | C6 glioma cells expressing human EP2, cAMP TR-FRET; cells stimulated with saturating PGE2 | inhibition, % at 25 µM | hit rate 0.52% among 260,000;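 active = percent inhibition above 40 after rounding to a whole number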;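 note: rat C6 glioma host cells with rolipram phosphodiesterase inhibitor present; the protocol text gives 20 µM as final concentration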
Target sequence (P43116 whole entry, looked up): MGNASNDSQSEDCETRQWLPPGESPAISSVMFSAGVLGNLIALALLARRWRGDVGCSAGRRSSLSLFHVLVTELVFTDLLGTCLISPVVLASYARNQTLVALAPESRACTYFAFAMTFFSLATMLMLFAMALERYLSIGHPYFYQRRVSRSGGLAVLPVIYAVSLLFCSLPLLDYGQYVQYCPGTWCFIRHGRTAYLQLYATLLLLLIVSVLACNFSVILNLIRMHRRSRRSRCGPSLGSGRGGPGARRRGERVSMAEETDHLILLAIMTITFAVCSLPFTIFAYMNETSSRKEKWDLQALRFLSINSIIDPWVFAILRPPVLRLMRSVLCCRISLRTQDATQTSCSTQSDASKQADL
S1P3 antagonist: S1P3 (human) receptor antagonism; CHO S1P3 NFAT-BLA reporter, FRET fluorescence, antagonist mode; inhibition, % at 4.98 µM; hit rate 0.27% among 170,000; AID 485;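 active = inhibition above the plate cutoff, the mean inhibition of test wells on that plate plus 3 SD, cut at about 28% in these data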;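 note: cells challenged with S1P at its EC80 of 0.8 µM; blue over green emission ratio from cleaved BLA substrate after 4 h stimulation; 0% = S1P-stimulated wells and 100% = unstimulated DMSO-only wells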
S1P4 antag: human S1P4 receptor antagonism; O95977; S1P4-expressing cells, antagonist mode, reporter read-out; inhibition, % at 4.98 µM; hit rate 0.26% among 220,000; AID 1510; in the data active = inhibition above about 29%;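 note: 0% = wells stimulated with agonist and 100% = vehicle wells without agonist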
EP2 modulator: EP2 receptor (human) modulation | P43116 | AID 940 | EP2-expressing cells, cAMP HTRF FRET, PGE2 co-stimulation | hit rate 0.83% among 260,000 | induction, % at 25 µM;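 active = compounds whose cAMP rise, as percent of the full-agonist control response, exceeds 60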;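 note: rat C6 glioma line stably carrying human EP2 under a CMV promoter; the protocol text gives 20 µM as final concentration; 100% = response of wells given 1 µM PGE2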
S1P4 ag: agonists of human S1P4 receptor; S1P4-expressing cell line, agonist reporter assay; hit rate 0.35% among 220,000; O95977; activation, % at 4.98 µM; in the data active = activation above about 11%;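 note: 0% = DMSO vehicle and 100% = reference agonist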
Pf gamet viab: P. falciparum stage V gametocyte viability inhibition; P. falciparum stage V gametocytes, ATP luminescence, 24 h; hit rate 0.065% among 150,000; inhibition, % at 10.9 µM;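 active = inhibition above the mean plus 3 SD of compounds within the control limits, set per campaign, cut at about 38% in these data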;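 note: 0% = DMSO wells and 100% = medium only without gametocytes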
Starred values were filed as active, the others as inactive; · = no result shown; + = active, no number; ! = not confirmed by another sample.

SMILES	PGE2 EP2 inh	S1P3 antagonist	S1P4 antag	EP2 modulator	S1P4 ag	Pf gamet viab
CCOC(=O)CC(=O)NNC(=O)c1c(O)c2ccccc2n(CC)c1=O	10	·	·	-19	·	·
Cc1ccc2nc(NCc3ccco3)c(C=NCc3ccco3)c(=O)n2c1	8	7	0	63*	2	·
COc1cc2c(cc1CN(CCCn1ccnc1)CC1CC=CCC1)OCO2 (stereo not drawn)	5	·	·	6	·	·
O=C1c2ccccc2-c2ccc(N=[N+]([O-])c3ccc4c(c3)C(=O)c3ccccc3-4)cc21	51*	·	·	0	·	·
Cc1cc(C)c2nc(-c3ccccn3)cc(C(=O)Nc3cc(C)on3)c2c1	11	54*	-1	30	2	-17
CCOC(=O)c1sc2nc3cc(OC)ccc3cc2c1N	22	·	·	-18	·	·
COC(=O)c1cc(NC(=O)c2ccc(-c3ccccc3)cc2)ccc1Cl	8	-14	-4	-28	0	41*
Cc1c(C(=O)N2CCC(C(=O)c3nc4ccccc4s3)CC2)cnn1C	·	·	·	9	·	·
CCOC(=O)COc1ccc2c(=O)c(-c3ccccc3OC)coc2c1	2	6	-24	-9	0	10
Cc1nc2ccccc2nc1-c1ccc(N=[N+]([O-])c2ccc(-c3nc4ccccc4nc3C)cc2)cc1	54*	·	·	7	·	·
COc1cc(NS(=O)(=O)c2ccc(NC(=S)NC(=O)c3ccc(F)cc3)cc2)nc(OC)n1	59*	·	·	-128	·	·
COc1cccc2cc(-c3ccccc3)c(=O)oc12	6	-21	-14	30	1	13
Cc1ccccc1NC(=O)CSc1nc2c(c(-c3ccco3)c1C#N)CCCC2	20	79*	-1	25	2	·
CCOC(=O)c1cccc(-n2c(C)cc(C=O)c2C)c1	5	13	-11	23	-1	·
COc1ccccc1C1(O)CCCN(CC(O)c2ccc3c(c2)OCCCO3)C1 (stereo not drawn)	5	·	·	-33	·	·
COc1cc(OC)c(NC2c3ccccc3C(=O)N2c2cc(C)ccn2)cc1Cl (stereo not drawn)	11	-13	-25	19	1	·
c1ccc2cc(-c3cc(-c4cc(-c5ccc6ccccc6c5)on4)no3)ccc2c1	45*	·	·	-28	·	·
COC(=O)c1ccc(N2CCN(C(C)=O)CC2)c(NC(=O)COc2ccccc2C)c1	13	-16	1	-39	5	11
O=c1oc2ccccc2cc1-c1nc(-c2cccs2)cs1	8	·	17	61*	-2	7
O=C(Nc1ccc(N2CCCC2)c(Cl)c1)c1ccc([N+](=O)[O-])o1	9	-1	90*	-35	-2	2
CCc1nn(C(C)C(=O)O)c(=O)c2cc3oc(C)cc3n12 (stereo not drawn)	9	·	·	-6	·	·
CCC(=O)Nc1ccc(NC(=O)c2ccc([N+](=O)[O-])o2)cc1	68*	·	·	-129	·	·
Cc1cc(C2(c3ccc(O)c(C)c3)C(=O)Nc3ccccc32)ccc1O	6	·	-3	61*	0	16
CCC(=O)N1c2ccccc2-c2nnc(SC)nc2OC1c1ccc(N(C)C)cc1 (stereo not drawn)	12	-44	-9	20	220*	·
COC(=O)COc1ccc(S(=O)(=O)N2CCCCC2)cc1Cl	9	·	·	-21	·	·
SMILES	PGE2 EP2 inh	S1P3 antagonist	S1P4 antag	EP2 modulator	S1P4 ag	Pf gamet viab
CCOc1ccc2nc(SCC(=O)Nc3ccccc3F)c(C#N)cc2c1	15	·	·	10	·	·
C#CCOc1ccc(CN(Cc2cccnc2)C2CC(C)(C)NC(C)(C)C2)cc1OC	5	·	·	0	·	·
O=C(c1nc2ccccc2s1)C1CCN(C(=O)Cc2cccc(F)c2)CC1	·	·	·	-72	·	·
O=C1ON=C(c2ccc(Cl)cc2)/C1=C/c1ccc(O)cc1	53*	-16	21	-65	0	13
CO[C@H]1C=CO[C@@]2(C)Oc3c(C)c(O)c4c(O)c(c(C=NN5CCN(C)CC5)c(O)c4c3C2=O)NC(=O)C(C)=CC=C[C@H](C)[C@H](O)[C@@H](C)[C@@H](O)[C@@H](C)[C@H](OC(C)=O)[C@@H]1C	13	-4	-14	5	0	·
CC(C(=O)NCCn1nc(-c2cccs2)oc1=O)c1ccccc1 (stereo not drawn)	6	·	·	5	·	·
N#CC1(Cc2ccc(Cl)cc2)c2ccccc2C=CN1C(=O)c1ccccc1 (stereo not drawn)	18	·	-1	63*	0	·
COc1ccc(-c2cc(C)nc(SCc3cccc(C(=O)O)c3)n2)cc1	7	-4	-2	7	0	·
C[N+](C)(C)CCC(=O)c1cccc2ccccc12	106*	·	·	-11	·	·
c1cc2c3c(cccc3c1)NC1(CCC3(CC1)Nc1cccc4cccc(c14)N3)N2	89*	6	21	-42	-1	·
Cc1cc2nc3ccc(=[N+](C)C)cc-3sc2cc1N	+	-10	-4	-413	6	·
O=C(CN1C(=O)c2cccc3cccc1c23)Nc1ccccc1C(=O)NC1CCCCC1	10	·	·	76*	·	·
COCCCNC(=S)N(CCCN(C)C)Cc1cc2cc3c(cc2[nH]c1=O)OCO3	8	·	·	-3	·	·
Cc1nc2ccc3nc(NC(=O)c4ccc5c(c4)OCCO5)sc3c2s1	52*	6	7	4	0	·
CCOc1ccccc1N1CCN(C(=O)c2ccc3[nH]c4c(c3c2)CCCC4)CC1	1	-34	-5	-9	5	44*
COC(=O)C1=C(N)Oc2cc(N(C)C)ccc2C1c1ccccc1OC (stereo not drawn)	10	60*	2	59	1	·
CCOc1ccccc1-n1nnnc1SCC(=O)N1CCc2ccccc2C1	11	·	·	-11	·	·
O=C(NC1CCCCC1)C(c1ccco1)N(Cc1cccs1)C(=O)Cn1nnc2ccccc21 (stereo not drawn)	10	31	0	61*	1	-7
CCOC(=O)c1cc2c(ccn2C)n1CC(=O)N(Cc1ccccc1)c1ccccc1	8	-4	-9	59	-3	-3
Cc1cccc(C)c1NC(=O)c1c(-c2ccccc2)noc1C	8	-7	14	6	1	·
CC1CCc2c(sc3ncnc(SCC(=O)N4CCCC4)c23)C1 (stereo not drawn)	7	·	·	8	·	·
COC(=O)c1cc([N+](=O)[O-])c(-n2ccnc2)c([N+](=O)[O-])c1	5	-3	-21	63*	-1	2
Cc1oc(C2CC2)cc1C(=O)N1CCC2(CC1)NC(=O)c1ccccc1O2	7	·	·	-62	·	·
O=C(Nc1ccc(S(=O)(=O)N2CCCCC2)cc1)c1cc(Cl)ccc1Cl	10	·	·	-41	·	·
O=C(COC(=O)C1CCN(C(=O)c2ccc(Cl)cc2)CC1)c1ccco1	5	17	-55	-20	1	·
SMILES	PGE2 EP2 inh	S1P3 antagonist	S1P4 antag	EP2 modulator	S1P4 ag	Pf gamet viab
O=C(Nc1ccc2nn(-c3ccccc3)nc2c1)c1ccco1	41*!	·	-14	-69	0	-35
Cc1cc2cc3c(cc2nc1SCC(=O)Nc1ccccc1F)OCO3	15	·	·	11	·	·
COc1ccc(-c2cc3nc(-c4ccccc4)cc(N4CCC5(CC4)OCCO5)n3n2)cc1	24	54*	-39	30	1	-7
CCCCC(CC)CN=C(N)NC(N)=NCCCCCCN=C(N)NC(N)=NCC(CC)CCCC (stereo not drawn)	71*	·	·	-15	·	·
COc1ccc2cc(CN(CCCO)C(=O)Nc3ccccc3Cl)c(=O)[nH]c2c1	4	·	·	-31	·	·
O=C(O)c1cccc(NC(=S)NC(=O)c2ccc(-c3ccccc3)cc2)c1	2	-12	-3	-7	1	8
